Most compounds without a hit are left out; they make up all but 19% or so of the library.
TDP1 cell noCPT – qHTS for Inhibitors of human tyrosyl-DNA phosphodiesterase 1 (TDP1): qHTS in cells in absence of CPT; DT40 Tdp1-/- hTDP1 cells, no CPT, ATP luminescence, 48 h; 420,000 tested, 15% active; Potency, µM (highest dose often 46.2 µM), without a hit: at the top dose activity change, negative = growth inhibition, most hits filed as inhibitors; further: nearly all actives have a fitted effect of over 55% in size
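No-CPT arm: Tdp1-/-;hTDP1 DT40 cells (400/well) plus compounds, incubated ≥48 hr at 37 °C. Readout CellTiter-Glo luminescence.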
KB-3-1 cytotox – qHTS assay for MDR1-selective chemotherapeutics: Primary screen using the parental adenocarcinoma cell KB-3-1; KB-3-1 viability, CellTiter-Glo ATP luminescence, 72 h; Potency, µM (top dose mostly 46.1 µM), most hits filed as cytotoxic; 400,000 tested, 1.4% active; further: nearly all actives have a fitted effect of over 60% in size
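KB-3-1 cells, DMEM (no phenol red) + 10% FBS; compound by pin transfer, 72 h, 37 °C. Readout: CellTiter-Glo luminescence after 10 min. Data normalized, curve-fitted.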
TDP1 cell CPT – qHTS for Inhibitors of human tyrosyl-DNA phosphodiesterase 1 (TDP1): qHTS in cells in presence of CPT. chicken DT40 Tdp1-/-;hTDP1 cells + 20 nM CPT, ATP luminescence, 48 h. Potency, µM (doses to about 46.2 µM), inactives show at the highest dose activity change, negative = growth inhibition, actives largely listed as inhibitors. 420,000 tested, 12% active. AID 686979, 2013; further: nearly all actives have a fitted effect of over 55% in size
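Chicken DT40 Tdp1-/- cells stably complemented with human TDP1 were seeded at 400 cells/well in medium containing 20 nM camptothecin, exposed to pin-transferred compounds, and grown at 37 °C for at least 48 hr. Viability was read as ATP luminescence.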
HT1080 IDH1KD tx – qHTS for induction of synthetic lethality in tumor cells producing 2HG: qHTS for the HT-1080-IDH1KD cell line | HT-1080 IDH1 knockdown viability, ATP luminescence, 48 h | Potency, µM (series often up to 46.1 µM), for the others: at the top dose activity, negative = toxicity, hits mostly cytotoxic | 360,000 tested, 2% active | AID 686971, 2013;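 further: 0% = DMSO wells and -100% = cell-free medium wells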
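IDH1KD HT-1080 cells, 750/well, RPMI + 5% FBS; compound pinned after 2 h settling; 48 h, 37 °C; CellTiter-Glo luminescence; % activity normalised to DMSO and no-cell wells; curves fitted, classed by r2 and efficacy.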
KB-V1 cytotox – qHTS assay for MDR1-selective chemotherapeutics: Primary screen using the drug-selected MDR subline cells KB-V1; KB-V1 MDR cells viability, CellTiter-Glo, 72 h; Potency, µM (series often up to 46.1 µM), hits mostly cytotoxic; 400,000 tested, 3.4% active; AID 1347076, 2019; further: nearly all actives have a fitted effect of over 60% in size
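Readout: CellTiter-Glo luminescence, 10 min after addition. Cells: KB-V1 MDR subline, 72 h at 37 degrees C with compound. Analysis: corrected, normalized data fitted to concentration-effect curves.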
HT1080-NT tox – qHTS for induction of synthetic lethality in tumor cells producing 2HG: qHTS for the HT-1080-NT fibrosarcoma cell line; HT-1080-NT fibrosarcoma viability, CellTiter-Glo ATP luminescence, 48 h; Potency, µM (titrated, usually from 46.1 µM), without a hit: top-dose activity, negative = less viability, actives largely listed as cytotoxic; 360,000 tested, 1.6% active; AID 686970, 2013;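 further: NT is the 2HG producing partner of a matched IDH1 knockdown line; 0% = DMSO-treated cells and -100% = media-only wells without cells; nearly all actives have a fitted effect of over 55% in size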
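Compounds were tested in concentration-response format on HT-1080-NT cells for 48 hours at 37 degrees C. Cell viability came from CellTiter-Glo luminescence; curves were classified by r2, response magnitude and activity.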
* marks the source's active call; other numbers are inactive results; i = inactive; u = inconclusive; x = not tested or not shown; [ ] = another dose, or the depositor's remark. The call rests on the fitted dose curve; in most records, active means well fitted curve in the direction sought with a large enough effect; inconclusive means small, poorly fitted or top-dose-only effect, or another doubt; inactive means no such curve, though single readings can be large; an effect the other way counts as inactive or inconclusive. Unless noted, on the % scale 0 is the no-effect control and ±100 the full control effect; potency means the concentration at half of the fitted maximal effect.

SMILES | TDP1 cell noCPT | KB-3-1 cytotox | TDP1 cell CPT | HT1080 IDH1KD tx | KB-V1 cytotox | HT1080-NT tox
CCOC(=O)N1CCN(C(=O)c2ccccc2N(Cc2ccccc2)S(=O)(=O)c2ccccc2)CC1 | 21µM* | u | 21µM* | -20% | i | -21%
O=C(Cn1c(C(=O)OCCO)cc2ccccc21)c1ccccc1 | u | i | 8.2µM* | -6% | u | -1%
Cc1sc2ncnc(N3CCC(C(=O)N4CC(C)SC4=Nc4ccc(Cl)cc4)CC3)c2c1C (stereo not given) | u | i | u | 0% | i | 1%
COc1ccc(-c2sc3ccccc3c2C#CCO)cc1 | -9% | u | -13% | -13% | i | -13%
CCOC(=O)C1(C)CCCN(C(=O)c2ccc3c(c2)CCO3)C1 (stereo not given) | -11% | i | -16% | 5% | i | 21%
CC12CCC(=O)N1C(C(=O)N1CCN(c3ccc(C(F)(F)F)cc3[N+](=O)[O-])CC1)CS2 (stereo not given) | 26µM* | i | 21µM* | 14% | u | -1%
COc1cccc(Cn2c(=O)n(-c3ccccc3C)c(=O)c3c2c2cc(C)ccc2n3C)c1 | 13µM* | u | 18µM* | x | i | x
O=C1C2=C(NC(=S)NC2c2ccc(Cl)cc2)NC(c2ccc(Cl)cc2)N1c1ccc(Cl)cc1 (stereo not given) | u | 16µM* | u | u | u | u
CC(C)[C@H](NC(N)=O)C(=O)Nc1ccc(Oc2ccccc2)cc1 | -4% | i | 0% | u | i | -13%
CCOc1[nH]c(/N=C/c2ccccc2)c(C#N)c1C#N | -25% | u | 6.3µM* | x | i | x
O=c1[nH]ncc(N/N=C\c2cccnc2)c1Cl | 1% | i | -15% | 2% | u | -1%
Cc1cccc(CN2C(=O)c3ccccc3Sc3ccc(C(=O)N4CCCC4)cc32)c1 | u | u | u | x | i | x
COc1ccc(C(=O)c2c[nH]c3ccccc23)cc1 | -23% | i | -19% | -5% | i | -1%
Cc1nn(C)cc1CN(C)C(=O)c1nn2c(c1Cl)NC(c1cccs1)CC2C(F)(F)F (stereo not given) | 13µM* | i | u | -14% | 18µM* | -18%
Cn1cnc([N+](=O)[O-])c1Sc1ccncn1 | 13µM* | i | -28% | -10% | i | -10%
NNC(=O)c1sc2cc(C(F)(F)F)cnc2c1-c1ccccn1 | -1% | i | 3% | 3% | i | -12%
O=c1oc2cc(O)ccc2cc1-c1nnc(Nc2ccccc2F)s1 | -20% | x | 7% | x | x | x
CSc1ncnc2c1ncn2CCCN[C@H](C)c1cccc2ccccc12 | u | i | -28% | -12% | i | -13%
CCOC(=O)N1CCN(C(=O)c2ccc3c(=O)n(CCC4=CCCCC4)c(=O)[nH]c3c2)CC1 | 18µM* | i | 16µM* | -4% | i | -1%
CCc1c(C)sc(NC(=O)CSc2nc3c(c(C(F)(F)F)n2)CCc2ccccc2-3)c1C#N | u | u | 21µM* | -1% | u | 0%
